# Data reported in PubChem BioAssay (NCI).
# Compounds without any hit were thinned out: in the full panel of roughly 83,000, 20% have a hit.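 Activity criterion: percent growth below 10, measured after cells in 96-well plates were exposed to a single compound concentration for 48 hours.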 Values without a mark were called inactive. Active and inactive are the calls of the source.
# Tests used:
# Experiment in all cases: NCI-60 one-dose screen, 48 h (100 = growth as untreated, 0 = no growth, -100 = all killed)
# Settings in all cases: 10 µM unless noted
# [1] = test system: DU-145 prostate
# [2] = test system: K-562 leukemia
# [3] = test system: MDA-MB-231 breast
# [4] = test system: RXF 393 renal
# [5] = test system: SF-268 CNS
# [6] = test system: SF-295 CNS
# [7] = test system: SF-539 CNS
# [8] = test system: UACC-257 melanoma
# [9] = test system: M14 melanoma
# [10] = test system: HCT-15 colon
# [11] = test system: HT29 colon
# [12] = test system: SNB-75 CNS
# [13] = test system: SNB-19 CNS
# [14] = test system: U251 CNS
# [15] = test system: PC-3 prostate
# [16] = test system: SK-MEL-5 melanoma
# [17] = test system: UACC-62 melanoma
# [18] = test system: LOX IMVI melanoma
# [19] = test system: SK-MEL-28 melanoma
# [20] = test system: MALME-3M melanoma
Compound,growth [1],growth [2],growth [3] [%],growth [4] [%],growth [5],growth [6],growth [7],growth [8],growth [9],growth [10] [%],growth [11],growth [12],growth [13] [%],growth [14] [%],growth [15],growth [16],growth [17],growth [18],growth [19] [%],growth [20] [%]
O=C1Nc2ccc(C(=O)O)c(O)c2C1=O,111%,107%,113,116,104%,108%,94.4%,117%,107%,110,117%,103%,107,106,95.7%,104%,101%,54.5%,111,–
CCN(CC)c1ccc(C(=C2C=CC(=[N+](CC)Cc3cccc(S(=O)(=O)O)c3)C=C2)c2ccc(N(CC)Cc3cccc(S(=O)(=O)O)c3)cc2)cc1,37.2%,7.9% (active),62.3,–,34.5%,15.5%,62.1%,–,19.5%,85.1,12.8%,33.2%,56.9,20.8,-3.18% (active),54%,63.8%,–,30.3,59.4
O=C(CN1CCN(c2ccc(Cl)cc2)CC1)N1CCN(c2nnc(-c3ccccc3)c(-c3ccccc3)n2)CC1,62.8%,4.43% (active),64.5,–,58.5%,38.4%,50.5%,–,60.1%,42.3,29.2%,65.8%,60,45.8,12.1%,-9.45% (active),53%,38.5%,83,76.5
COc1ccc(/C=C2/SC(=Nc3c(C)nn(-c4ccccc4)c3N)NC2=O)cc1,43.6%,15.2%,66.3,83.6,58.8%,8.06% (active),23.6%,59%,17.2%,33.3,16.6%,5.59% (active),51.3,40,29.1%,21.2%,26.8%,33.1%,58.7,–
O=C(Oc1cccc2ccccc12)c1ccccc1C(=O)c1ccccc1,99.3%,5.05% (active),85.7,98.3,79%,98.5%,103%,90.4%,93.4%,93.2,59.5%,98.1%,101,79.5,47.6%,96.6%,96.6%,72.3%,119,–
CCOC(CNCc1cc(C)c2[nH]c3ccccc3c2c1C)OCC,109%,34.3%,63,73.2,86.2%,60.2%,83.7%,76%,64.9%,80.7,53.1%,73.6%,78.6,83.2,58.6%,79.8%,77.9%,77.2%,97.3,–
NS(=O)(=O)N(c1cc(C(F)(F)F)cc(C(F)(F)F)c1)C1CCN(Cc2ccc(C(F)(F)F)cc2)CC1,8.8% (active),21%,19.1,–,38.5%,49.8%,0.806% (active),–,-0.587% (active),45.7,5.92% (active),-4.94% (active),–,33,26%,38.2%,24.3%,23.5%,55.4,71.2
C(=C1c2ccccc2-c2ccccc21)c1ccncc1,84.9%,11.4%,44.2,72.3,54.8%,35.6%,56.3%,74.5%,18.7%,26.9,8.42% (active),-5.86% (active),45.1,27.8,58.6%,46.6%,30.8%,39.5%,68.8,–
CC(=O)Nc1cc2c3c(cccc3c1)-c1ccccc1-2,97.7%,71.9%,67.5,92.4,39%,92.9%,39.7%,88.8%,99.6%,79.4,108%,60.1%,91.2,75.3,57.9%,102%,89%,75.9%,103,–
COc1ccc(C2=NN(C(N)=S)C(c3ccc4c(c3)OCO4)C2)cc1 (centres undefined),-3.99% (active),5.68% (active),48.7,48.5,21.5%,-9.16% (active),21.4%,38%,21.6%,23.2,7.46% (active),26.5%,46.9,21.6,33.3%,41.5%,43.6%,-18.2% (active),75.4,–
Nc1ccc2c(c1)C(=O)c1cc(Cl)c(Cl)cc1-2,100%,87.5%,79.1,104,93.4%,105%,87.4%,107%,104%,103,104%,68.7%,96.6,90.4,74.9%,98%,77.9%,86%,122,–
CC(NC(=O)Oc1cccc2ccccc12)c1ccccc1 (centres undefined),107%,84.1%,77.6,105,78.1%,107%,97.9%,73.2%,107%,100,104%,87.4%,105,90.7,84.9%,97%,89.2%,87.2%,110,–
N[C@H](CS)C(=O)O,121%,107%,114,–,119%,94.4%,89.7%,–,116%,96.6,95.9%,84.2%,96.1,105,94.1%,105%,99.9%,100%,125,91
COC(=O)CC1=C(c2ccc([N+](=O)[O-])cc2)CCC1=O,101%,98.7%,102,110,101%,100%,97%,109%,109%,89.6,107%,82%,109,103,91.9%,103%,100%,94.6%,109,–
CC[C@@H](C)/C=C(C)/C=C/C(=O)c1c(O)c(-c2ccc(O)cc2)cn(OC2CC(=O)CCC(C)OC(=O)CC2O)c1=O (some centres undefined),4.8% (active),13.8%,42.6,33.6,-7.36% (active),-22% (active),-4.57% (active),-2.46% (active),-13.7% (active),26.8,29.5%,18%,22.9,11.1,34%,-22.7% (active),-13.1% (active),2.2% (active),34,–
